For 19 molecules, AC50 and outcome results are on record in PubChem BioAssay (EPA / NIEHS).

The structures appear in SMILES notation. Records with an inconclusive call do not appear. The source made the active and inactive calls. How the source made its calls, unless noted: active means hit-call score of the fitted dose curve at least 0.9, where 1 is the maximum; inconclusive means response in the unintended direction; inactive means score below 0.9.

The term AC50 denotes the concentration giving half of the maximal activity seen.

Assay [1] deals with Cytochrome P450 2C19 (Homo sapiens) (UniProt P33261). In words: NVS_ADME_hCYP2C19: NovaScreen (NVS) CYP450-related Enzyme Activity (ADME) Assay for human CYP2C19 (AID 2283113).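 On AC50: potency for inhibition seen as loss of fluorescent signal.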 The gist of the method:
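Chemicals first screened in duplicate at 10 uM against recombinant human enzyme produced in insect cells; confirmed actives then run as concentration series. Fluorogenic substrate turnover read by fluorescence after 1 h, normalised to acetonitrile.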

Assay [2] addresses human CYP2C9, CYP2C9 (gene 1559) (UniProt P11712). In words: NVS_ADME_hCYP2C9: NovaScreen (NVS) CYP450-related Enzyme Activity (ADME) Assay for human CYP2C9 (AID 2283108). The essentials:
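Fluorescence readout of CYP2C9 activity (SF9-expressed human enzyme) at 0.75 h. The primary screen used 10 uM in duplicate, with concentration-response follow-up for actives; acetonitrile was the negative control.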

The target of assay [3] is Cytochrome P450 2C18 (Homo sapiens) (UniProt P33260). In words: NVS_ADME_hCYP2C18: NovaScreen (NVS) CYP450-related Enzyme Activity (ADME) Assay for human CYP2C18 (AID 2283103; active means hit-call score of the fitted dose curve at least 0.9, where 1 is the maximum; inactive means score below 0.9). The gist of the method:
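Cell-free recombinant human CYP2C18 with fluorogenic substrate; fluorescence intensity read 0.5 h after dosing. Single-point screen at 10 uM in duplicate, then concentration-response up to 20 uM; loss of signal fitted against acetonitrile baseline.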

In assay [4] the target is human CYP1A2, CYP1A2 (gene 1544) (UniProt P05177). In words: NVS_ADME_hCYP1A2: NovaScreen (NVS) CYP450-related Enzyme Activity (ADME) Assay for human CYP1A2 (AID 2283102).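 On AC50: potency for inhibition since loss of fluorescence marks reduced CYP1A2 activity.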 The essentials: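 Compounds were tested at 10 uM in duplicate against recombinant CYP1A2 produced in insect cells. Enzyme activity was measured by fluorescence 0.5 h after dosing, with loss of signal versus acetonitrile control. Active compounds were re-tested in concentration series.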

The target in assay [5] is Cytochrome P450 3A4 (Homo sapiens) (UniProt P08684). As to the kind of experiment: NVS_ADME_hCYP3A4: NovaScreen (NVS) CYP450-related Enzyme Activity (ADME) Assay for human CYP3A4 (AID 2283110). The essentials:
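Compounds were first screened in duplicate at 10 uM against recombinant CYP3A4 produced in insect cells, then actives were run in concentration series. Enzyme activity was measured by fluorescence after 0.33 hour, with acetonitrile as baseline.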

For assay [6], the target named is human CYP2C8, CYP2C8 (gene 1558) (UniProt P10632). As to the kind of experiment: NVS_ADME_hCYP2C8: NovaScreen (NVS) CYP450-related Enzyme Activity (ADME) Assay for human CYP2C8 (AID 2283104; active means hit-call score of the fitted dose curve at least 0.9, where 1 is the maximum; inactive means score below 0.9). The essentials:
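Recombinant human CYP2C8 with fluorogenic substrate, 0.5 h, fluorescence intensity; signal loss fitted versus acetonitrile. Screened in duplicate at 10 uM, then actives run in concentration-response up to 20 uM.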

Assay [7] concerns the target human CYP2D6, CYP2D6 (gene 1565) (UniProt P10635). In words: NVS_ADME_hCYP2D6: NovaScreen (NVS) CYP450-related Enzyme Activity (ADME) Assay for human CYP2D6 (AID 2283107). The gist of the method: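 Compounds were first tested in duplicate at 10 uM against recombinant enzyme produced in insect cells, with substrate turnover measured by fluorescence after 1 hour. Decreased signal, referenced to acetonitrile vehicle, was taken as reduced enzyme activity. Active chemicals went on to concentration-response testing.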

The target of assay [8] is human CYP2J2, CYP2J2 (gene 1573) (UniProt P51589). As to the kind of experiment: NVS_ADME_hCYP2J2: NovaScreen (NVS) CYP450-related Enzyme Activity (ADME) Assay for human CYP2J2 (AID 2283106). The gist of the method:
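Cell-free assay of recombinant CYP2J2 with a fluorogenic substrate, read 1 h after dosing; loss of signal versus acetonitrile. Primary screen at 10 uM in duplicate, then concentration-response up to 20 uM for chemicals passing threshold (e.g., 30% inhibition).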

Sequence of Cytochrome P450 2C18 (Homo sapiens) (P33260 whole entry, looked up): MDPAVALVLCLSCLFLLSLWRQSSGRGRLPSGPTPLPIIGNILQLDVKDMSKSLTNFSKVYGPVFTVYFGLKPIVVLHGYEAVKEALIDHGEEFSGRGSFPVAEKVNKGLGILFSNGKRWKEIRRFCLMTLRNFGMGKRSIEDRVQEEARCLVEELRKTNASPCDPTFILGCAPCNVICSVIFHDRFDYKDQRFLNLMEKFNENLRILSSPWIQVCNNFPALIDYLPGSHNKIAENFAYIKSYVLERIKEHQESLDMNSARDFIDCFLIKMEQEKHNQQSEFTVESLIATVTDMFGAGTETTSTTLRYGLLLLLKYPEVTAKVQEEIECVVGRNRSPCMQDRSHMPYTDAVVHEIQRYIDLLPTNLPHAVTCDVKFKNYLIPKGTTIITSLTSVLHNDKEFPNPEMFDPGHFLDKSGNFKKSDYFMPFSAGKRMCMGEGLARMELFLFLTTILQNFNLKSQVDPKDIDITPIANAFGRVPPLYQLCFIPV
Sequence of human CYP2D6, CYP2D6 (gene 1565) (P10635 whole entry, looked up): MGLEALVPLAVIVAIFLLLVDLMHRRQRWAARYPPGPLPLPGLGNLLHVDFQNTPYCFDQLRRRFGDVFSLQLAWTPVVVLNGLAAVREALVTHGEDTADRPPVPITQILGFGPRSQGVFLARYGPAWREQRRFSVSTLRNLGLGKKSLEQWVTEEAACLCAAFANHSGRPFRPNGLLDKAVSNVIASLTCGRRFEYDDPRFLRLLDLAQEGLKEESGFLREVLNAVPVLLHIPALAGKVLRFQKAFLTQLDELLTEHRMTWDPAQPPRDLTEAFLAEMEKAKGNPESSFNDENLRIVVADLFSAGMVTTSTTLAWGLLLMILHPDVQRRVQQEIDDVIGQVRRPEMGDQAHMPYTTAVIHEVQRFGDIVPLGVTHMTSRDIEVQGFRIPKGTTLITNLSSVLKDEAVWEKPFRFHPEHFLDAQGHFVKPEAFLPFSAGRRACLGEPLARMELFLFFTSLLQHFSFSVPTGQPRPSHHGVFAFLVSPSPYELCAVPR
Sequence of human CYP2C9, CYP2C9 (gene 1559) (P11712 whole entry, looked up): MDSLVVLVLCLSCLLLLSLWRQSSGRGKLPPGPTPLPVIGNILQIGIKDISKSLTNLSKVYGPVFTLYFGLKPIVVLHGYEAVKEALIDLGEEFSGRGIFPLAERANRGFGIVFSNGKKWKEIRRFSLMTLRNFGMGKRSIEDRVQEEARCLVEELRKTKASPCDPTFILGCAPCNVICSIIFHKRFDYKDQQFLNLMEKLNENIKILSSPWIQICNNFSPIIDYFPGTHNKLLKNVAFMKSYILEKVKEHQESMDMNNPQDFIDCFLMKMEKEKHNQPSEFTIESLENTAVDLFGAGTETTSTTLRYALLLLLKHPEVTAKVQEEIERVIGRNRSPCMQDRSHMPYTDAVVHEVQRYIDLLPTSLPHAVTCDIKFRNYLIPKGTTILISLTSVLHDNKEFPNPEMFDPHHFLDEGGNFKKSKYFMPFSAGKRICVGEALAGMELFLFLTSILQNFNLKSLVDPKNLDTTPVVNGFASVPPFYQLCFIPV
Sequence of human CYP1A2, CYP1A2 (gene 1544) (P05177 whole entry, looked up): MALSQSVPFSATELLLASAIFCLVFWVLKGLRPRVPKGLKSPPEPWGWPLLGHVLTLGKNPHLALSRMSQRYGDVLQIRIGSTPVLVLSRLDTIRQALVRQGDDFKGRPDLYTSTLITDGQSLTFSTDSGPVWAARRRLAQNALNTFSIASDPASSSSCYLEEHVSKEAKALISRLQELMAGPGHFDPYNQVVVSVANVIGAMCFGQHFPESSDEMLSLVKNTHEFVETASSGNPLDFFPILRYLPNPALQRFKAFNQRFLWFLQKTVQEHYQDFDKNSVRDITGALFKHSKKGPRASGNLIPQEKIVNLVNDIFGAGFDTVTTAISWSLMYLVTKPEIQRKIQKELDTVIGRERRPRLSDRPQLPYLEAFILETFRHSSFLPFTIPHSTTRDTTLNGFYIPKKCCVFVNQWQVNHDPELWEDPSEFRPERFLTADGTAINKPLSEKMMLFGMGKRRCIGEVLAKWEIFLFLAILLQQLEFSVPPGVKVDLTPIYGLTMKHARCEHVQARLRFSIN
Sequence of human CYP2C8, CYP2C8 (gene 1558) (P10632 whole entry, looked up): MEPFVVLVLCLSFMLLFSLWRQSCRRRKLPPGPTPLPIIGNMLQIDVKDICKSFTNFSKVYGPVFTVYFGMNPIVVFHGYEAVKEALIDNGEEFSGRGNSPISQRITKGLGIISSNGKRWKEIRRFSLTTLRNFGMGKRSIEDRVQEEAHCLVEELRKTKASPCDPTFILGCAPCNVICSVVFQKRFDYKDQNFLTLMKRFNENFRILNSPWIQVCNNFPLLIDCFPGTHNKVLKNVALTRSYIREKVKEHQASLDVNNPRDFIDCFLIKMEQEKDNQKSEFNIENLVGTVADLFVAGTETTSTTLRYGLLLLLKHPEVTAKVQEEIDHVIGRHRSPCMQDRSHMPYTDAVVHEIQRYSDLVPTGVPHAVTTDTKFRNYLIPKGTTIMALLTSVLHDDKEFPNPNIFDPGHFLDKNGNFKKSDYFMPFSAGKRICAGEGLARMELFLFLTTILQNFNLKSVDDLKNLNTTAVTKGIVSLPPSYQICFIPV
Sequence of human CYP2J2, CYP2J2 (gene 1573) (P51589 whole entry, looked up): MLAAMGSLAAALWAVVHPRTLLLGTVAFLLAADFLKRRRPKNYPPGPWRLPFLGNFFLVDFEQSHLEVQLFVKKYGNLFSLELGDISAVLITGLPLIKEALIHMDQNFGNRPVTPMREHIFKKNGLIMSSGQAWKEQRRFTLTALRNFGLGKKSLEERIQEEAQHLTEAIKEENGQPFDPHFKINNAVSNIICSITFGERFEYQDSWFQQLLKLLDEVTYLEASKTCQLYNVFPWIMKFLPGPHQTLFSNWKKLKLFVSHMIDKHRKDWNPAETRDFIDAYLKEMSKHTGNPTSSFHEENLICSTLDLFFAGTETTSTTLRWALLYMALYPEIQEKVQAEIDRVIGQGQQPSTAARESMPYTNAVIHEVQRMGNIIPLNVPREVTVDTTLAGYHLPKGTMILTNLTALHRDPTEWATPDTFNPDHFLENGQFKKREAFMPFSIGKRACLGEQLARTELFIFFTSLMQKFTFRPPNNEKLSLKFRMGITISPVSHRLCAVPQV
Sequence of Cytochrome P450 3A4 (Homo sapiens) (P08684 whole entry, looked up): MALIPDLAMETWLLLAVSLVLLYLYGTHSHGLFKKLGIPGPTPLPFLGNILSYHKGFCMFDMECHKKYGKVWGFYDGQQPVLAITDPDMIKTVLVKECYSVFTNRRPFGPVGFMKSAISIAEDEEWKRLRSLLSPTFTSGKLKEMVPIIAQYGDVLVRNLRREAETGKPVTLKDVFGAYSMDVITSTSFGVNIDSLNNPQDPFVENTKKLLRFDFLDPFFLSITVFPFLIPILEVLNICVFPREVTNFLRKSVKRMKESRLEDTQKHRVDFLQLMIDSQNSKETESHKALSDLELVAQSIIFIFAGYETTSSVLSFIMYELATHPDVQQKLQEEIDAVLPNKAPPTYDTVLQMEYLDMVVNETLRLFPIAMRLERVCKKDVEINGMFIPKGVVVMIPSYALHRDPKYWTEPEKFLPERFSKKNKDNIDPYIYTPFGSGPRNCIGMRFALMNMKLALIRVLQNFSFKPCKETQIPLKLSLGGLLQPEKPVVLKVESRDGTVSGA

For the molecule `CC(=NC#N)N(C)Cc1ccc(Cl)nc1`, the AC50 in assay [1] was 10 µM (active).

Take `CCOP(=O)(OCC)Oc1cc(C)nc(C(C)C)n1`: the AC50 in assay [1] was 10 µM (active).

Consider `CCOP(=S)(OCC)OC(Cl)C(Cl)(Cl)Cl` (centres undefined), for which the AC50 in assay [2] is 10 µM (active).

As for `COc1ccc(C(=CC(=O)N2CCOCC2)c2ccc(Cl)cc2)cc1OC`, the AC50 in assay [3] is 7 µM (active); in assay [1], 7.59 µM (active).

As for `CCOP(=O)(NC(C)C)Oc1ccc(SC)c(C)c1` (centres undefined), the AC50 in assay [4] is 4.84 µM (active); in assay [1], 5.92 µM (active).

Consider `CC(C)=CC1C(C(=O)OCN2C(=O)C3=C(CCCC3)C2=O)C1(C)C` (centres undefined), for which the figures for the AC50 in assay [3], in assay [2] and in assay [1] were 4.3 µM (active), 10 µM (active) and 6.88 µM (active), respectively.

With `C=C(C)[C@H]1Cc2c(ccc3c2O[C@@H]2COc4cc(OC)c(OC)cc4[C@@H]2C3=O)O1`, the AC50 in assay [3] was 2.62 µM (active); in assay [1] it was 0.434 µM (active). Moreover, in assay [5], the outcome was inactive.

Regarding `CCNc1nc(Cl)nc(NC(C)(C)C#N)n1`, in assay [6], the molecule was classed as inactive.

`CC(C)[C@H](C(=O)O[C@H](C#N)c1cccc(Oc2ccccc2)c1)c1ccc(Cl)cc1`: the AC50 in assay [1] is 8.22 µM (active).

Turning to `COP(=O)(OC)OC(Br)C(Cl)(Cl)Br` (centres undefined), the result in assay [7] and in assay [2] was inactive. The AC50 in assay [1] is 7.79 µM (active).

In the case of `CCOP(=S)(OCC)Oc1cc(C)nc(C(C)C)n1`, the AC50 in assay [1] is 4.82 µM (active).

Turning to `CCCSP(=O)(OCC)SCCC`, in assay [7], the AC50 is 7.87 µM (active).

As for `CCC(CC)Nc1c([N+](=O)[O-])cc(C)c(C)c1[N+](=O)[O-]`, the molecule was classed as inactive in assay [4]. In addition, the AC50 in assay [1] is 10 µM (active).

Take `COc1cccc(C(=O)NN(C(=O)c2cc(C)cc(C)c2)C(C)(C)C)c1C`: the molecule was called inactive in assay [2]. Moreover, in assay [1], the AC50 was 2.58 µM (active).

`CSc1nnc(C(C)(C)C)c(=O)n1N`: the call in assay [7] and in assay [1] was inactive.

For `CCC(=NOC/C=C/Cl)C1=C(O)CC(C2CCOCC2)CC1=O` (centres undefined), in assay [2], the molecule was classed as inactive.

`CCOP(=O)(SC(C)CC)N1CCSC1=O` (centres undefined): the AC50 in assay [1] is 6.44 µM (active).

As for `CSC1=N[C@@](C)(c2ccccc2)C(=O)N1Nc1ccccc1`, the AC50 was 5.62 µM (active) in assay [3] and 0.776 µM (active) in assay [1].

Turning to `C#CCC1=C(C)C(OC(=O)C2C(C=C(C)C)C2(C)C)CC1=O` (centres undefined), the AC50 in assay [3] is 7.41 µM (active); in assay [8], 10 µM (active); in assay [2], 7.23 µM (active). In addition, the molecule was called inactive in assay [6].
